Results taken from PubChem BioAssay.
“And” between values parts separate entries of the source, which are not always exact repeats. Equal values may be shown once. Inconclusive results are not listed. Where a structure was tested more than once in an assay, its records may differ in their call. The source made the active and inactive calls.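 Rule for the calls, unless noted: active = normalized viability below 100% at a tested concentration; inactive = the rest.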

How the values were obtained:
[1] = viability loss in pontine glioma line – cell-based, SU-DIPG-XXV, MIPE5.0, CellTiter-Glo, qHTS, dose response (AID 1347065; cut-off not given, nearly all actives have AC50 up to about 26 µM;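 note: cells exposed to compound for 48 hours before ATP readout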); conditions: CellTiter-Glo ATP luminescence
[2] = JHH-DIPG-1 glioma cell viability, MIPE5.0 library, CellTiter-Glo luminescence, qHTS (AID 1347067; cut-off not given, nearly all actives have AC50 up to about 26 µM;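 note: cells exposed to compound for 48 hours before readout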); conditions: JHH-DIPG-1 glioma viability, CellTiter-Glo ATP luminescence
[3] = SU-DIPG-XXV glioma cell viability, MIPE5.0 library, qHTS (AID 1347068; cut-off not given, nearly all actives have IC50 up to about 30 µM)
[4] = sensitizers of A549 cells to miR-34 induction, primary screen, imaging, A549 dox-inducible miR-34, nuclei and caspase counts (AID 1347080;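 active = compounds whose cell count with miR-34 switched on is under 0.7 times the count with it off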); conditions: A549 miR-34 inducible, Hoechst nuclei count, 48 h
[5] = survival rescue of mitochondrial mutant cells in low glucose, primary screen, MELAS cybrids, Rieske KO mouse fibroblasts, CellTiter-Glo (AID 1508586;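 active = mean z-score across replicates of 1.96 or higher in either the MELAS or the Rieske mutant cell line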;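 note: z relative to plate mean and SD of compound and empty wells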)
[6] = molecular target: NAD(+) hydrolase SARM1 (Homo sapiens) (UniProt Q6SZW1); test: SARM1 TIR NADase inhibitors, cell lysate, NAD-Glo luminescence (AID 1508614;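 active = compound whose remaining NAD level is above about 45 nM, limit read from the data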;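 note: higher remaining NAD means stronger inhibition of SARM1 NADase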); conditions: SAM-TIR HEK293T lysate NADase, at 1 µM, stronger effect = higher value
NAD(+) hydrolase SARM1 (Homo sapiens), sequence (Q6SZW1 whole entry, looked up, the tested form may be a part): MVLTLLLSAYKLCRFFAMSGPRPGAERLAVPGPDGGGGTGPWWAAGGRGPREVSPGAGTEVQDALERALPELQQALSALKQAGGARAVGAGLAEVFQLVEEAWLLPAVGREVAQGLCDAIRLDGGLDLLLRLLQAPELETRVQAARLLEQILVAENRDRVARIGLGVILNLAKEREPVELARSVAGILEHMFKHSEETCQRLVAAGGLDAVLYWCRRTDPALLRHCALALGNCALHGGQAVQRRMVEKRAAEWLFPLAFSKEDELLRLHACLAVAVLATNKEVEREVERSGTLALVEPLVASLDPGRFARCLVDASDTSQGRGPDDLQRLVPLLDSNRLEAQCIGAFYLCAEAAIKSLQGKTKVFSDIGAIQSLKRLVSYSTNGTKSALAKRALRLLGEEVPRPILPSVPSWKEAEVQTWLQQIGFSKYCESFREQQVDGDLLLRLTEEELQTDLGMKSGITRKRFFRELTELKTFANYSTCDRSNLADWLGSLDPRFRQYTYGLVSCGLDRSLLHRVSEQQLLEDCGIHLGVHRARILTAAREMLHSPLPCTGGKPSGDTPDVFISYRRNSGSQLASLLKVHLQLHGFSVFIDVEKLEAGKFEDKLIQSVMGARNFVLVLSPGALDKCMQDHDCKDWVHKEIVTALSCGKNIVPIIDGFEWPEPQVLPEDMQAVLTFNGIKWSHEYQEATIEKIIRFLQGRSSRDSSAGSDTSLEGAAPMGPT

[7] = molecular target: Mitogen-activated protein kinase 7 (Homo sapiens) (UniProt Q13164); test: ERK5 transactivation activators in reporter cells, primary screen, cell-based, HTS (AID 1508626;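 active = luciferase signal above three times the same-plate solvent-only control wells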;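 note: luciferase driven by Gal4-ERK5 fusion binding five Gal4 sites before minimal TATA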); conditions: HeLa Gal4-ERK5 transactivation, 18 h, at 5 µM, stronger effect = higher value
Mitogen-activated protein kinase 7 (Homo sapiens), sequence (Q13164 whole entry, looked up, the tested form may be a part): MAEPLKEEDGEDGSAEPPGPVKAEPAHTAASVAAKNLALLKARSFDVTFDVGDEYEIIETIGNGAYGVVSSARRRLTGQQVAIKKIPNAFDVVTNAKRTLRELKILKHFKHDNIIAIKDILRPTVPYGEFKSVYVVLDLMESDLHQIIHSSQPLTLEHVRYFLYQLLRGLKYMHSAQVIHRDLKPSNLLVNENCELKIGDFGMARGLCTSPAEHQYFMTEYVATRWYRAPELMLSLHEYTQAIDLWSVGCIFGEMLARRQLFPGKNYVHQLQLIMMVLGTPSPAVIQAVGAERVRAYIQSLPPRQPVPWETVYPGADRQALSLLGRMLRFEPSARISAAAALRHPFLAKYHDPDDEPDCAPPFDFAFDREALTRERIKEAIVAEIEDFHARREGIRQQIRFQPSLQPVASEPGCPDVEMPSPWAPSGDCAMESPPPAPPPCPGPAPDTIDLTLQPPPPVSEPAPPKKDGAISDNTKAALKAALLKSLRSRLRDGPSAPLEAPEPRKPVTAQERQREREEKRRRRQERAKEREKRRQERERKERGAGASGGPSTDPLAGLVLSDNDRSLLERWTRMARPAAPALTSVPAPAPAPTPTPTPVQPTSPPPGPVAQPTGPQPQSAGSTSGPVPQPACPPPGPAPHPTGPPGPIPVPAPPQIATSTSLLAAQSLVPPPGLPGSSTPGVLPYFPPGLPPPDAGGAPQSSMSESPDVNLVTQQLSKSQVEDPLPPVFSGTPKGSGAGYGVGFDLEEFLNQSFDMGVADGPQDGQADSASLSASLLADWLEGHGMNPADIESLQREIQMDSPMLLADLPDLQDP

[8] = inhibitors of Cryptococcus chitosan production, flow cytometry, Cibacron Brilliant Red staining (AID 1347148; call rule not given here;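 note: compound exposure lasted three days at 37 degrees C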); conditions: Cryptococcus neoformans chitosan, stronger effect = lower value; at 10 µM unless noted
[9] = modifiers of HSF1 nuclear foci, imaging, Selleck Cancer Library (AID 1347162; in the data active = plate-normalised HSF1 focus index below about 0.46); conditions: human cells, at 10 µM; SSMD: measured here: HSF1 foci SSMD mean; cell count: measured here: cell number; plate-normalised HSF1 focus index: stronger effect = lower value
[10] = phospholipid biosynthesis inhibitors in animal cells, primary screen, cell-based, LOPAC library, screen 4 (AID 1347384; call rule not given here); conditions: phospholipid biosynthesis inhibition screen, at 10 µM
[11] = ovarian cancer cell viability with rucaparib, profiling panel, oncology-focused library, rucaparib conditional (AID 1508598); conditions: patient-derived ovarian cancer cells, CellTiter-Glo viability, 144 h, stronger effect = lower value
[12] = viability rescue of complex I mutant cybrids, primary screen, cell-based, galactose medium, ATP luminescence (AID 1645843;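 active = z-score of at least 1.8 in each of two replicates, scored against plate mean and spread of sample wells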;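 note: positive z means more ATP and so rescue of galactose-driven cybrid death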); conditions: complex I mutant cybrid cells, 72 h, stronger effect = higher value
[13] = stronger effect = lower value, cell number ratio, induced over uninduced
[14] = measured here: relative caspase fold change +Dox/-Dox
[15] = measured here: total cells with miR-34 induction, stronger effect = lower value
[16] = measured here: total cells without miR-34 induction
[17] = MELAS cybrid survival, CellTiter-Glo 48 h, stronger effect = higher value
[18] = Rieske KO mouse fibroblast survival, CellTiter-Glo 72 h

COc1ccc(C(=O)CC(=O)c2ccc(C(C)(C)C)cc2)cc1
7480 and 11300: cell count [4, 15]
-0.399 (inactive) and 2 (active): z-score [5, 17]
7740 and 13000: cell count [4, 16]
0.938 and 3.78: fold change [4, 14]
inactive: outcome [1] | outcome [2] | outcome [3] | fold change [4, 13] 0.967 and 0.867 | remaining NAD [6] 10 nM | luciferase signal [7] 44 AU
0.325 and 0.254: z-score [5, 18]

CN(Cc1cnc2nc(N)nc(N)c2n1)c1ccc(C(=O)N[C@@H](CCC(=O)O)C(=O)O)cc1
1.22 and 0.656 and 1.41: fold change [4, 14]
2980 and 3110 and 5280: cell count [4, 15]
-0.369: z-score [5, 18]
2000 and 2580 and 4920: cell count [4, 16]
inactive: outcome [2] | outcome [3] | fold change [4, 13] 1.49 and 1.21 and 1.07 | fold fluorescence [8] 3.97 [at 117.8 µM] | plate-normalised HSF1 focus index [9] 1.08 | outcome [10] | z-score [5, 17] 1.68 | viability ([11]; at 0.000305 µM, OCI-C5x cells, with rucaparib 10 µM, 100% = cells with rucaparib alone) 110% | viability ([11]; at 0.000305 µM, OCI-C5x cells, without rucaparib) 111% | viability ([11]; at 0.000305 µM, OCI-P5x cells, with rucaparib 20 µM, 100% = cells with rucaparib alone) 113% | viability ([11]; at 0.000305 µM, OCI-P5x cells, without rucaparib) 112% | viability ([11]; at 0.00122 µM, OCI-C5x cells, with rucaparib 10 µM, 100% = cells with rucaparib alone) 104% | viability ([11]; at 0.00122 µM, OCI-P5x cells, with rucaparib 20 µM, 100% = cells with rucaparib alone) 111% | viability ([11]; at 0.00122 µM, OCI-P5x cells, without rucaparib) 109% | viability ([11]; at 0.00488 µM, OCI-C5x cells, with rucaparib 10 µM, 100% = cells with rucaparib alone) 113% | viability ([11]; at 0.00488 µM, OCI-C5x cells, without rucaparib) 106% | viability ([11]; at 0.00488 µM, OCI-P5x cells, with rucaparib 20 µM, 100% = cells with rucaparib alone) 111% | viability ([11]; at 0.00488 µM, OCI-P5x cells, without rucaparib) 111% | viability ([11]; at 0.0195 µM, OCI-C5x cells, with rucaparib 10 µM, 100% = cells with rucaparib alone) 105% | viability ([11]; at 0.0195 µM, OCI-C5x cells, without rucaparib) 103% | viability ([11]; at 0.0195 µM, OCI-P5x cells, with rucaparib 20 µM, 100% = cells with rucaparib alone) 103% | viability ([11]; at 0.0195 µM, OCI-P5x cells, without rucaparib) 105% | viability ([11]; at 0.0781 µM, OCI-P5x cells, with rucaparib 20 µM, 100% = cells with rucaparib alone) 110% | viability ([11]; at 0.313 µM, OCI-P5x cells, with rucaparib 20 µM, 100% = cells with rucaparib alone) 104% | viability ([11]; at 1.25 µM, OCI-P5x cells, with rucaparib 20 µM, 100% = cells with rucaparib alone) 101% | z-score [12] -1.06 and -0.71
active: AC50 [1] 417 nM | viability ([11]; at 0.00122 µM, OCI-C5x cells, without rucaparib) 91.8% | viability ([11]; at 0.0781 µM, OCI-C5x cells, with rucaparib 10 µM, 100% = cells with rucaparib alone) 59.6% | viability ([11]; at 0.0781 µM, OCI-C5x cells, without rucaparib) 35.7% | viability ([11]; at 0.0781 µM, OCI-P5x cells, without rucaparib) 98.3% | viability ([11]; at 0.313 µM, OCI-C5x cells, with rucaparib 10 µM, 100% = cells with rucaparib alone) 18.2% | viability ([11]; at 0.313 µM, OCI-C5x cells, without rucaparib) 17.2% | viability ([11]; at 0.313 µM, OCI-P5x cells, without rucaparib) 93.3% | viability ([11]; at 1.25 µM, OCI-C5x cells, with rucaparib 10 µM, 100% = cells with rucaparib alone) 17.8% | viability ([11]; at 1.25 µM, OCI-C5x cells, without rucaparib) 16.5% | viability ([11]; at 1.25 µM, OCI-P5x cells, without rucaparib) 90.7% | viability ([11]; at 5 µM, OCI-C5x cells, with rucaparib 10 µM, 100% = cells with rucaparib alone) 27.2% | viability ([11]; at 5 µM, OCI-C5x cells, without rucaparib) 26% | viability ([11]; at 5 µM, OCI-P5x cells, with rucaparib 20 µM, 100% = cells with rucaparib alone) 94% | viability ([11]; at 5 µM, OCI-P5x cells, without rucaparib) 87.3%
7580: cell count [9]
2.25: SSMD [9]
